# From PubChem BioAssay AID1159580 (chemical genetic matrix, 2015)
# In all, about 5,500 compounds went through this assay and about 2,000 (36%) were called active. Another 18% or so got no clear call; they are omitted. Some of the results follow. A number with no mark means an inactive call. Cut-off read from the data, not from the text of the source: active = normalized growth mostly below about 0.91 (no sharp cut-off); inconclusive = no clear call, values can overlap the other calls; inactive = mostly above about 0.92.
# Experiment: chemical genetic growth profiling, strain panel (AID 1159580);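 note: tested at 20 µM; growth read once vehicle control cultures reached saturation at 30 °C; 1 = growth at the plate median or of vehicle wells; lower values mean less growth of the strain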
# Conditions: growth OD
# [1] = S. cerevisiae deletion strains, locus YAL013W, strain DEP1, active compounds read low
# [2] = S. cerevisiae deletion strains, locus YBR229C, strain ROT2, active compounds read low
# [3] = S. cerevisiae deletion strains, locus YCL061C, strain MRC1, active compounds read low
# [4] = S. cerevisiae deletion strains, locus YDL101C, strain DUN1, active compounds read low
# [5] = S. cerevisiae deletion strains, locus YDR150W, strain NUM1, active compounds read low
# [6] = S. cerevisiae deletion strains, locus YEL061C, strain CIN8, active compounds read low
# [7] = S. cerevisiae deletion strains, locus YGR078C, strain PAC10, active compounds read low
# [8] = S. cerevisiae deletion strains, locus YGR229C, strain SMI1, active compounds read low
# [9] = S. cerevisiae deletion strains, locus YHR030C, strain SLT2, active compounds read low
# [10] = S. cerevisiae deletion strains, locus YHR087W, strain rtc3, active compounds read low
# [11] = S. cerevisiae deletion strains, locus YJR043C, strain POL32, active compounds read low
# [12] = S. cerevisiae deletion strains, locus YJR075W, strain HOC1, active compounds read low
# [13] = S. cerevisiae deletion strains, locus YLR039C, strain RIC1, active compounds read low
# [14] = S. cerevisiae deletion strains, locus YLR058C, strain SHM2 (second series), active compounds read low
# [15] = S. cerevisiae deletion strains, locus YLR085C, strain ARP6, active compounds read low
# [16] = S. cerevisiae deletion strains, locus YLR262C, strain YPT6, active compounds read low
# [17] = S. cerevisiae deletion strains, locus YML094W, strain GIM5, active compounds read low
# [18] = S. cerevisiae deletion strains, locus YMR219W, strain ESC1, active compounds read low
# [19] = S. cerevisiae deletion strains, locus YMR263W, strain SAP30, active compounds read low
# [20] = S. cerevisiae deletion strains, locus YMR307W, strain GAS1, active compounds read low
# [21] = S. cerevisiae deletion strains, locus YNL153C, strain GIM3, active compounds read low
# [22] = S. cerevisiae deletion strains, locus YNL298W, strain CLA4 (second series), active compounds read low
# [23] = S. cerevisiae deletion strains, locus YNL322C, strain KRE1, active compounds read low
# [24] = S. cerevisiae deletion strains, locus YNR030W, strain Alg12, active compounds read low
# [25] = S. cerevisiae deletion strains, locus YPL055C, strain LGE1, active compounds read low
# [26] = S. cerevisiae deletion strains, locus YPL241C, strain CIN2, active compounds read low
# [27] = S. cerevisiae deletion strains, locus YPR135W, strain CTF4, active compounds read low
smiles,measurement,setting,value
COC(=O)c1ccc(S(=O)(=O)N2CCC(C(N)=O)CC2)n1C,normalized growth,[1],0.97
same,normalized growth,[2],1
same,normalized growth,[3],0.99
same,normalized growth,[4],0.97
same,normalized growth,"S. cerevisiae deletion strains, locus YDL134C, strain PPH21, active compounds read low",1.03
same,normalized growth,[5],0.881
same,normalized growth,[6],1.02
same,normalized growth,[7],0.989
same,normalized growth,[8],1
same,normalized growth,[9],1.05
same,normalized growth,[10],0.993
same,normalized growth,[11],0.983
same,normalized growth,[12],0.988
same,normalized growth,"S. cerevisiae deletion strains, locus YKL190W, strain CNB1, active compounds read low",1.02
same,normalized growth,[13],1.01
same,normalized growth,[14],0.991
same,normalized growth,[15],1.06
same,normalized growth,[16],1.03
same,normalized growth,[17],0.999
same,normalized growth,[18],0.99
same,normalized growth,[19],0.981
same,normalized growth,[20],1.05
same,normalized growth,[21],1.01
same,normalized growth,[22],1.06
same,normalized growth,[23],1
same,normalized growth,[24],1.04
same,normalized growth,[25],0.852
same,normalized growth,[26],1.02
same,normalized growth,[27],1
CCOC(=O)c1ccc(NC(=O)CCC(=O)O)cc1,normalized growth,[1],0.994
same,normalized growth,[2],0.983
same,normalized growth,[4],0.978
same,normalized growth,[5],0.99
same,normalized growth,[6],0.99
same,normalized growth,[7],0.99
same,normalized growth,[9],1.07
same,normalized growth,[10],0.982
same,normalized growth,[11],1.01
same,normalized growth,[12],1
same,normalized growth,[13],1.06
same,normalized growth,[14],0.987
same,normalized growth,[15],1.02
same,normalized growth,[16],1.05
same,normalized growth,[17],1
same,normalized growth,[18],0.991
same,normalized growth,[19],0.981
same,normalized growth,[20],1.01
same,normalized growth,[21],1.01
same,normalized growth,[22],1.01
same,normalized growth,[23],0.989
same,normalized growth,[24],1.02
same,normalized growth,"S. cerevisiae deletion strains, locus YOL006C, strain TOP1, active compounds read low",1.04
same,normalized growth,[25],1
same,normalized growth,[26],1.01
same,normalized growth,[27],1.13
CCOC(=O)c1ccc(NC(N)=S)cc1,normalized growth,[1],1.01
same,normalized growth,[2],1.01
same,normalized growth,[3],0.994
same,normalized growth,[4],0.994
same,normalized growth,[5],0.941
same,normalized growth,[6],0.998
same,normalized growth,[7],0.993
same,normalized growth,[8],1
same,normalized growth,[9],1.03
same,normalized growth,[10],0.992
same,normalized growth,[11],0.997
same,normalized growth,[12],0.956
same,normalized growth,[13],1.01
same,normalized growth,[14],0.998
same,normalized growth,[15],0.974
same,normalized growth,[16],1.05
same,normalized growth,[17],0.966
same,normalized growth,[18],0.998
same,normalized growth,[19],0.935
same,normalized growth,[20],0.935
same,normalized growth,[21],0.979
same,normalized growth,[22],1
same,normalized growth,[23],1.01
same,normalized growth,[24],1
same,normalized growth,[25],0.949
same,normalized growth,[26],0.986
same,normalized growth,[27],0.968
same,normalized growth,"S. cerevisiae strains, strain wild type, active compounds read low",1.01
CCOC(=O)/C(C#N)=C(\Nc1ccc(C(=O)OCC)cc1)SC,normalized growth,"S. cerevisiae deletion strains, locus YAR019C, strain CDC15, active compounds read low",0.982
same,normalized growth,"S. cerevisiae deletion strains, locus YBL105C, strain PKC1, active compounds read low",0.977
same,normalized growth,"S. cerevisiae deletion strains, locus YBR135W, strain CKS1, active compounds read low",0.98
same,normalized growth,"S. cerevisiae deletion strains, locus YBR136W, strain MEC1, active compounds read low",0.974
same,normalized growth,"S. cerevisiae deletion strains, locus YBR160W, strain CDC28, active compounds read low",0.98
same,normalized growth,"S. cerevisiae deletion strains, locus YDL017W, strain CDC7, active compounds read low",0.978
same,normalized growth,"S. cerevisiae deletion strains, locus YDL028C, strain MPS1, active compounds read low",0.984
same,normalized growth,[4],0.977
same,normalized growth,"S. cerevisiae deletion strains, locus YDL108W, strain KIN28, active compounds read low",0.972
same,normalized growth,"S. cerevisiae deletion strains, locus YDL132W, strain cdc53, active compounds read low",0.981
same,normalized growth,"S. cerevisiae deletion strains, locus YDL214C, strain PRR2, active compounds read low",0.929
same,normalized growth,"S. cerevisiae deletion strains, locus YDR052C, strain DBF4, active compounds read low",0.983
same,normalized growth,"S. cerevisiae deletion strains, locus YDR054C, strain cdc34, active compounds read low",0.984
same,normalized growth,"S. cerevisiae deletion strains, locus YDR226W, strain ADK1, active compounds read low",0.979
same,normalized growth,"S. cerevisiae deletion strains, locus YDR477W, strain SNF1, active compounds read low",0.954
same,normalized growth,"S. cerevisiae deletion strains, locus YER123W, strain YCK3, active compounds read low",0.91
same,normalized growth,"S. cerevisiae deletion strains, locus YER133W, strain GLC7, active compounds read low",0.945
same,normalized growth,"S. cerevisiae deletion strains, locus YFL009W, strain cdc4, active compounds read low",0.978
same,normalized growth,"S. cerevisiae deletion strains, locus YFL029C, strain CAK1, active compounds read low",0.982
same,normalized growth,"S. cerevisiae deletion strains, locus YFR003C, strain YPI1, active compounds read low",0.977
same,normalized growth,"S. cerevisiae deletion strains, locus YFR019W, strain FAB1, active compounds read low",0.968
same,normalized growth,"S. cerevisiae deletion strains, locus YFR028C, strain CDC14, active compounds read low",0.979
same,normalized growth,"S. cerevisiae deletion strains, locus YGR040W, strain KSS1, active compounds read low",0.946
same,normalized growth,"S. cerevisiae deletion strains, locus YGR052W, strain FMP48, active compounds read low",0.959
same,normalized growth,"S. cerevisiae deletion strains, locus YGR092W, strain DBF2, active compounds read low",0.947
same,normalized growth,[9],0.815 (active)
same,normalized growth,"S. cerevisiae deletion strains, locus YHR079C, strain IRE1, active compounds read low",0.841
same,normalized growth,"S. cerevisiae deletion strains, locus YHR082C, strain KSP1, active compounds read low",0.998
same,normalized growth,"S. cerevisiae deletion strains, locus YHR205W, strain SCH9, active compounds read low",0.872
same,normalized growth,"S. cerevisiae deletion strains, locus YIL147C, strain SLN1, active compounds read low",0.98
same,normalized growth,"S. cerevisiae deletion strains, locus YJL095W, strain BCK1, active compounds read low",0.934
same,normalized growth,"S. cerevisiae deletion strains, locus YJL128C, strain PBS2, active compounds read low",0.913
same,normalized growth,"S. cerevisiae deletion strains, locus YJL157C, strain FAR1, active compounds read low",0.945
same,normalized growth,"S. cerevisiae deletion strains, locus YJR016C, strain ILV3, active compounds read low",0.99
same,normalized growth,"S. cerevisiae deletion strains, locus YJR066W, strain TOR1 (second series), active compounds read low",0.941
same,normalized growth,"S. cerevisiae deletion strains, locus YJR066W, strain TOR1, active compounds read low",0.985
same,normalized growth,"S. cerevisiae deletion strains, locus YKL048C, strain ELM1, active compounds read low",0.921
same,normalized growth,"S. cerevisiae deletion strains, locus YKL067W, strain YNK1, active compounds read low",0.928
same,normalized growth,"S. cerevisiae deletion strains, locus YKL101W, strain HSL1, active compounds read low",0.908
same,normalized growth,"S. cerevisiae deletion strains, locus YKL193C, strain SDS22, active compounds read low",0.984
same,normalized growth,"S. cerevisiae deletion strains, locus YKL203C, strain TOR2, active compounds read low",0.977
same,normalized growth,"S. cerevisiae deletion strains, locus YLR113W, strain HOG1, active compounds read low",0.706 (active)
same,normalized growth,"S. cerevisiae deletion strains, locus YLR133W, strain CKI1, active compounds read low",0.953
same,normalized growth,"S. cerevisiae deletion strains, locus YLR403W, strain SFP1, active compounds read low",0.954
same,normalized growth,"S. cerevisiae deletion strains, locus YML070W, strain DAK1, active compounds read low",0.909
same,normalized growth,"S. cerevisiae deletion strains, locus YMR001C, strain CDC5, active compounds read low",0.981
same,normalized growth,"S. cerevisiae deletion strains, locus YMR205C, strain PFK2 (second series), active compounds read low",0.949
same,normalized growth,"S. cerevisiae deletion strains, locus YMR277W, strain FCP1, active compounds read low",0.983
same,normalized growth,"S. cerevisiae deletion strains, locus YNL006W, strain LST8, active compounds read low",0.98
same,normalized growth,"S. cerevisiae deletion strains, locus YNL020C, strain ARK1, active compounds read low",0.944
same,normalized growth,"S. cerevisiae deletion strains, locus YNL161W, strain CBK1, active compounds read low",0.978
same,normalized growth,"S. cerevisiae deletion strains, locus YNL183C, strain NPR1, active compounds read low",0.948
same,normalized growth,"S. cerevisiae deletion strains, locus YNL207W, strain RIO2, active compounds read low",0.975
same,normalized growth,"S. cerevisiae deletion strains, locus YNL222W, strain SSU72, active compounds read low",0.982
same,normalized growth,"S. cerevisiae deletion strains, locus YNL307C, strain MCK1 (second series), active compounds read low",0.931
same,normalized growth,"S. cerevisiae deletion strains, locus YOL078W, strain AVO1, active compounds read low",0.994
same,normalized growth,"S. cerevisiae deletion strains, locus YOL136C, strain PFK27, active compounds read low",0.912
same,normalized growth,"S. cerevisiae deletion strains, locus YOR061W, strain CKA2, active compounds read low",0.949
same,normalized growth,"S. cerevisiae deletion strains, locus YOR119C, strain RIO1, active compounds read low",1.02
same,normalized growth,"S. cerevisiae deletion strains, locus YOR231W, strain MKK1, active compounds read low",0.864
same,normalized growth,"S. cerevisiae deletion strains, locus YOR329C, strain SCD5, active compounds read low",0.98
same,normalized growth,"S. cerevisiae deletion strains, locus YPL031C, strain PHO85, active compounds read low",0.957
same,normalized growth,"S. cerevisiae deletion strains, locus YPL153C, strain RAD53, active compounds read low",0.954
same,normalized growth,"S. cerevisiae deletion strains, locus YPL204W, strain HRR25, active compounds read low",0.948
same,normalized growth,"S. cerevisiae deletion strains, locus YPL209C, strain IPL1, active compounds read low",0.982
same,normalized growth,"S. cerevisiae deletion strains, locus YPL256C, strain CLN2, active compounds read low",0.751 (active)
same,normalized growth,"S. cerevisiae deletion strains, locus YPR025C, strain CCL1, active compounds read low",0.979
same,normalized growth,"S. cerevisiae deletion strains, locus YPR106W, strain ISR1, active compounds read low",0.978
same,normalized growth,"S. cerevisiae deletion strains, locus YPR111W, strain DBF20, active compounds read low",0.947
same,normalized growth,"S. cerevisiae deletion strains, strain NNK1, active compounds read low",0.959
same,normalized growth,"S. cerevisiae deletion strains, strain TSCII, active compounds read low",0.984
